Drawing on PubChem BioAssay, this text covers inhibition for 22 compounds.

Each structure is given as a SMILES string. Activity calls are given as the source filed them. No rule for the calls is given here.

Pantothenate synthetase (Mycobacterium tuberculosis (strain ATCC 25618 / H37Rv)), sequence (P9WIL5 whole entry, looked up): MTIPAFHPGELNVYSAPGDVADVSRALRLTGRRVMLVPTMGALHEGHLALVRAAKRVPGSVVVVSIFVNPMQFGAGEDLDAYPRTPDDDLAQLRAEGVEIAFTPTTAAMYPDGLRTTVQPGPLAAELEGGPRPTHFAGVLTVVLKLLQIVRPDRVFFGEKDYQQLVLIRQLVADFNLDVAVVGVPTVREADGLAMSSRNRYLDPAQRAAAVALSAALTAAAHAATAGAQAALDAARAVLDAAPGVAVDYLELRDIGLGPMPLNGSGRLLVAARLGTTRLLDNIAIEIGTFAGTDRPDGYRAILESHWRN

The experiment has as its target Pantothenate synthetase (Mycobacterium tuberculosis (strain ATCC 25618 / H37Rv)) (UniProt P9WIL5). The experiment is described as follows: Recombinant Mtb pantothenate synthetase (PanC) inhibitors, coupled enzyme, confirmatory (AID 375).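 Also: 0% = full reaction with vehicle and 100% = no enzyme background.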 As to conditions: coupled enzyme assay; at 10 µM, hits give high values.
With `Cc1cc(NC(=O)CCCC(=O)Nc2ccc(F)cc2)no1`, the inhibition was 4% (inactive).

`COc1ccccc1OCc1nc2ccccc2[nH]1`: the inhibition is 0% (inactive).

Regarding `c1cnc(NCCNc2ncccn2)nc1`, the inhibition is 0% (inactive).

With `c1ccc2c(c1)Cn1c-2nc2ccccc21`, the inhibition was 0% (inactive).

`S=C(NCC1CCCO1)n1nnc2ccccc21` (configuration not stated): the inhibition was 6% (inactive).

As to `Cc1ccc(C)n1-n1c(C)nc2sc(-c3ccccc3)cc2c1=O`, the inhibition was 0% (inactive).

`O=C(CSc1nnc2scc(-c3ccccc3)n12)Nc1nsc(-c2ccccc2)n1`: the inhibition was 1% (inactive).

Turning to `COc1ccc(C(=O)NCCn2ccc3ccccc32)cc1`, the inhibition is 0% (inactive).

For `COc1cc(C)nc(NS(=O)(=O)c2ccc(C)cc2)n1`, the inhibition was 5% (inactive).

For `CCOc1ccccc1NS(=O)(=O)c1c(C)noc1C`, the inhibition was 0% (inactive).

With `O=C(Nc1ccc(-c2noc(-c3cccs3)n2)cc1)c1cccnc1`, the inhibition was 0% (inactive).

As to `Cc1cccc(N2CCN(Cc3c(C)n(C)n(-c4ccccc4)c3=O)CC2)c1C`, the inhibition is 0% (inactive).

As to `COC(=O)C1=C(C)OC(N)=C(C#N)C1c1c(C)nn(-c2ccccc2)c1Cl` (configuration not stated), the inhibition is 0% (inactive).

`COc1cccc(-n2ccnc2SCC(=O)N2CCc3ccccc32)c1`: the inhibition is 0% (inactive).

For the compound `C/C(=N\O)C(C)/[N+]([O-])=C/c1nc(C)c(C)n1O` (configuration not stated), the inhibition is 0% (inactive).

For `Cn1c(=O)c2c(nc(-n3ccnc3)n2C)n(C)c1=O`, the inhibition was 0% (inactive).

For `O=C(N1CCN(c2ccccc2F)CC1)C12CC3CC(CC(C3)C1)C2`, the inhibition is 0% (inactive).

On to `Cn1c(Cl)cnc1C1CC(=O)c2cc(Cl)ccc2O1` (configuration not stated), for which the inhibition was 7% (inactive).

As to `CC1(C)CC(=O)C2=C(C1)N(Cc1ccco1)C(=O)C2(NC(=O)C1CCCCC1)C(F)(F)F` (configuration not stated), the inhibition is 4% (inactive).

Consider `CC(=O)c1cccc(NC(=O)CCOc2ccccc2)c1`, for which the inhibition was 1% (inactive).

For `COc1ccc(N2CCN(Cc3nc4c(c(=O)n(C)c(=O)n4C)n3Cc3ccccc3C)CC2)cc1`, the inhibition is 7% (inactive).

As to `CCN(Cc1cc2cc(OC)ccc2[nH]c1=O)C(=O)Cc1ccc(OC)cc1`, the inhibition is 0% (inactive).

The inhibition is the share of the control response that was lost under treatment.
